The values that follow come from the supplement of paper PMC10732440.

± gives the standard deviation of the averaged measurements.

This assay deals with Caenorhabditis elegans N2 infected with Nematocida parisii ERTm1. As to the kind of experiment: progeny production relative to DMSO uninfected control; higher = more progeny despite microsporidia infection (inhibition of infection with low host toxicity). The settings on record: infection time 6 days. In outline:
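Bleach-synchronised wild-type C. elegans L1 larvae (100 per well) were placed in 96-well plates with K-medium, E. coli OP50 and 15,000 N. parisii spores/μL, with compound pinned to 100 μM or 40 μM in 1% DMSO. Plates were shaken at 21°C for 6 days; worms were then Rose Bengal-stained, flatbed-scanned and counted with WorMachine, each compound and dose tested three times. Progeny production is given as a percentage of the spore-free vehicle control, averaged across replicates.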

Turning to `COc1ccc(C2=CC(c3c(F)cccc3Cl)n3ncnc3N2)cc1` (configuration not stated), the progeny production is 3.01 ± 1.9% (40 µM) and 8.48 ± 5.9% (100 µM).

For `Nc1cnn(C2OC(CO)C(O)C2O)c(=O)n1` (configuration not stated), the progeny production by setting is: (40 µM) 3.5 ± 1.1%; (100 µM) 13.1 ± 5.4%.

With `CO[C@@]1(NC(=O)Cc2cccs2)C(=O)N2C(C(=O)O)=C(COC(N)=O)CS[C@@H]21`, the progeny production (40 µM) amounted to 8.96 ± 2.4% and the progeny production (100 µM) was 7.7 ± 7.8%.

As to `Cc1cc(C)n2nc(C(=O)NS(=O)(=O)c3c(C)cccc3OC(F)(F)F)nc2n1`, the progeny production reads like this: (40 µM) 9.33 ± 0.97%; (100 µM) 5.89 ± 3.9%.

As for `O=S(=O)(Nc1cccc2cccnc12)c1ccccc1`, the progeny production (40 µM) turned out to be 5.03 ± 2.5% and the progeny production (100 µM) came to 12.9 ± 7.2%.

Turning to `Nc1cc(N)c2nc(-c3ccccc3)c(Nc3ccc(F)cc3)nc2c1`, the progeny production by setting is: (40 µM) 4.57 ± 1.7%; (100 µM) 23.5 ± 17%.

The molecule `O=c1[nH]c(=O)n(Cc2cccc(Oc3ccccc3)c2)cc1Nc1ccccc1` had a progeny production (40 µM) of 4.29 ± 3.5% and a progeny production (100 µM) of 9.39 ± 4.3%.

For `c1ccc(-c2nnc3c4ccccc4c(N4CCNCC4)nn23)cc1`, the progeny production (40 µM) was 2.73 ± 0.97% and the progeny production (100 µM) is 15.6 ± 12%.

Consider `Nc1nc2c(Cc3cccnc3)c[nH]c2c(=O)[nH]1`, for which the progeny production reads like this: (40 µM) 5.79 ± 0.11%; (100 µM) 16.4 ± 9.7%.

For the molecule `NCC(=O)Nc1ccc(-n2nc(C(F)(F)F)cc2-c2ccc3c(ccc4ccccc43)c2)cc1`, the progeny production runs as follows: (40 µM) 4.52 ± 2.6%; (100 µM) 11.9 ± 7%.

For the molecule `CC[C@@]1(O)C(=O)OCc2c1cc1n(c2=O)Cc2cc3c([N+](=O)[O-])cccc3nc2-1`, the progeny production came out at 5.77 ± 1.9% (40 µM) and 8.29 ± 3.3% (100 µM).

With `O=C(NC(=O)N1CCCc2ccccc21)c1ccc(Cl)cc1Cl`, the progeny production (40 µM) worked out at 3.48 ± 1.1% and the progeny production (100 µM) amounted to 19.2 ± 21%.

Take `COc1ccc(NS(=O)(=O)c2ccc(Cl)s2)cn1`: the progeny production was found to be 4.12 ± 0.52% (40 µM) and 15 ± 3% (100 µM).

Turning to `CC1(C)Cc2c(C#N)c(SCCc3ccccc3)nc(N3CCOCC3)c2CO1`, the progeny production runs as follows: (40 µM) 3.65 ± 0.7%; (100 µM) 18.8 ± 15%.

`O=C(Nc1ccccc1C(=O)O)c1cccc(Oc2ccccc2)c1`: the progeny production turned out to be 3.52 ± 1.3% (40 µM) and 16.2 ± 14% (100 µM).

In the case of `CCc1oc2ccccc2c1C(=O)c1ccc(O)cc1`, the progeny production came out at 11.4 ± 2.5% (40 µM) and 16.8 ± 0.54% (100 µM).
